Sampled rows, rich in hits. Any-hit rate of the full collection: about 11%.
NS1 inh: blocks influenza NS1 protein function; Potency, µM (top dose mostly 46.1 µM); 0.4% of 270,000 active; AID 2326; calls by dose curve; further: actives are rising curves; nearly all actives have a fitted effect of over 50% in size
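S. cerevisiae expressing influenza A NS1, grown in glucose, washed, then diluted 1:100 into pH 6.0 -URA galactose medium with 23 nl compound. Growth recovery read as OD600; NS1-free strain serves as control.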
VACV mCherry inh: inhibitors of vaccinia virus infection (mCherry reporter signal); Vaccinia virus mCherry reporter infection, fluorescence; Potency, µM (top dose mostly 36.5 µM), hits mostly inhibitors; 0.63% of 310,000 active; calls by dose curve; tested in A549 cells; further: nearly all actives have a fitted effect of over 35% in size
VACV Venus inh: vaccinia inhibition (Venus reporter). Potency, µM (doses to about 36.5 µM), hits mostly inhibitors. 0.46% of 330,000 active. Vaccinia virus Venus reporter expression, fluorescence; calls by dose curve; tested in A549 cells; further: nearly all actives have a fitted effect of over 30% in size
Pf growth 96h: P. falciparum growth inhibition at 96 hour, primary screen for plastid delayed-death inhibitors; P. falciparum luciferase reporter growth, 96 h; Potency, µM (series often up to 28.7 µM), usual class: inhibitors; 6.9% of 320,000 active; AID 504834
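Readout is luminescence from an integrated firefly luciferase in P. falciparum. Red cells, 2% hematocrit and 0.05% parasitemia final, were cultured with compound through two parasite generations (96 hours) at 37 C, 5% CO2.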
Pf growth 48h: inhibits P. falciparum growth in the first generation, 48 h; P. falciparum luciferase growth in erythrocytes, 48 h; Potency, µM (top dose mostly 28.7 µM), hits mostly inhibitors; 5.9% of 310,000 active
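Here the parasites carry a stable luciferase gene and grow inside erythrocytes in Albumax-based RPMI medium with compound for one erythrocytic cycle. Activity is scored as loss of luminescent signal.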
HCV inh: HCV inhibition. Huh7.5.1 HCVcc-Cre infection, luciferase reporter, 44 h. Potency, µM (top dose mostly 41.8 µM), usual class: inhibitors. 3.4% of 340,000 active. AID 651820
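Luciferase read-out (15 sec integration) after a 15 min room-temperature substrate step quantifies HCVcc-Cre infection. Cells, 1,000 per well, had compound added 4 h post-plating, then virus at ~0.5 moi, and were cultured 44 h.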
A number is an active result; – = inactive; ? = inconclusive; · = no result shown; [ ] = remark or other dose. Unless noted, the call rests on the fitted dose curve; in most records, active means well fitted inhibition curve with a large enough effect; inconclusive means small, poorly fitted or top-dose-only effect, or another doubt; inactive means no such curve, though single readings can be large or run the other way.

SMILES	NS1 inh	VACV mCherry inh	VACV Venus inh	Pf growth 96h	Pf growth 48h	HCV inh
Cc1sc2nc(SCc3ccccc3)n(Cc3ccco3)c(=O)c2c1C	?	–	–	–	–	–
c1ccc(-n2ncc3c(NCc4cccs4)ncnc32)cc1	–	·	·	–	–	?
O=C(Nc1ccc(F)c(F)c1)c1ccc2c(c1)OCO2	–	–	–	2.33µM	–	–
COc1ccc(-c2noc(CN(C(=O)c3ccccc3Cl)C(C)C)n2)cc1	·	–	–	·	·	·
CSc1ncc(C(=O)Nc2ccc(C(C)=O)cc2)c(C)n1	–	·	·	2.62µM	?	–
COc1cccc(-c2ccc3ncnc(NCc4ccccc4OC)c3c2)c1	·	–	–	·	·	·
COC(=O)c1ccc(C(=O)OC)c(NC(=O)/C=C/C(=O)O)c1	–	–	–	–	–	–
COc1ccc(C(=O)C(Cc2ccccc2)N(C)C)cc1 (configuration not stated)	–	·	·	1.31µM	?	–
O=C(NC12CC3CC(CC(C3)C1)C2)N1CCC(n2nnc3ccccc32)CC1	–	·	·	9.28µM	?	–
CC(C)CC(N=Cc1c(O)c2ccccc2oc1=O)C(=O)O (configuration not stated)	·	–	–	–	–	–
CN(C)S(=O)(=O)NCCNc1ccc(C(F)(F)F)cc1[N+](=O)[O-]	–	·	·	?	–	?
Cc1nonc1OCCN1CCN(c2ccccc2[N+](=O)[O-])CC1	·	–	–	–	–	–
CC(C(=O)Nc1ccccc1-c1ccccc1)N1CCN(S(=O)(=O)c2ccccc2)CC1 (configuration not stated)	–	–	–	9.3µM	6.6µM	?
Cc1c(Br)c(=O)oc2c(Br)c(O)ccc12	·	–	–	?	–	–
COc1ccc2[nH]c3c(c2c1)CCNC3c1ccc([N+](=O)[O-])o1 (configuration not stated)	–	–	–	–	13.1µM	–
C[C@@H](Oc1ccccc1)c1nnn(Cc2ccccc2)c1-c1c([C@@H](C)Oc2ccccc2)nnn1Cc1ccccc1	–	–	–	6.6µM	?	–
O=C(OCc1cccs1)c1ccccc1NS(=O)(=O)c1ccc2c(c1)OCCO2	–	–	–	·	?	8.9µM
CC(C)CCN(C(=O)c1cn2ccccc2n1)c1c(N)n(Cc2ccccc2)c(=O)[nH]c1=O	·	–	–	–	–	?
CC(=O)Nc1cc(C(=O)N2CCN(C)CC2)ccc1S(=O)(=O)c1ccc(C)cc1	–	·	·	–	·	–
CNS(=O)(=O)c1ccc2nc(NC(=O)/C=C/c3ccco3)sc2c1	·	6.3µM	?	–	–	?
Cn1cc(-c2ccccc2C(N)=O)c(=O)c2ccccc21	·	–	–	–	–	–
Cc1ccc(S(=O)(=O)N2C=CC(C(F)(F)F)=NCC2)cc1	–	–	–	–	·	–
CC(C)C[C@H](NC(=O)NCc1ccccc1Cl)C(=O)O	–	·	·	0.93µM	–	–
c1ccc(-c2nnc3sc(-c4csc5c4CCCC5)nn23)cc1	–	–	–	–	10µM	?
CC(=O)Nc1c(C)nn(-c2ccc([N+](=O)[O-])cc2)c1C	–	–	–	?	–	–
SMILES	NS1 inh	VACV mCherry inh	VACV Venus inh	Pf growth 96h	Pf growth 48h	HCV inh
CC(C)c1cc(=O)oc2c3c4c(cc12)CCCN4CCC3	?	–	–	–	12µM	?
FC(F)(F)Oc1ccc(Nc2nc(N3CCOCC3)nc(N3CCOCC3)n2)cc1	–	–[7.34 µM]	–[7.34 µM]	12µM	?	–
COc1ccc(CCn2c(=S)[nH]c3ccc(N4CCOCC4)cc3c2=O)cc1OC	·	–	–	?	10µM	?
CCCn1nnnc1NC(=O)COc1ccc(Br)cc1	–	–	–	?	–	–
N#C/C(=C\Nc1ccccc1O)c1nc2ccccc2o1	–	?	?	10µM	1.7µM	10µM
CC(C)N(Cc1nc(-c2ccccc2)no1)C(=O)c1ccc(Cl)cc1	–	–	–	–	·	?
CCn1cc(Cl)c(C(=O)Nc2cccc(C(F)(F)F)c2)n1	·	–	–	2.62µM	–	–
Cc1cccc(NC(=O)CSc2ccc(-c3ccccn3)nn2)c1	·	?	–	·	·	·
CC(C)Cn1c(=O)c2c(nc3n2CCCN3CCc2ccccc2)n(C)c1=O	–	·	?	–[5.75 µM]	5.22µM	10µM
Cc1cccc(NC(=O)c2oc3c(c2C)-c2[nH]ncc2CC3)c1C	·	–	–	·	·	·
O=C(/C=C/c1ccccc1)Nc1nc(-c2ccncc2)cs1	·	–	–	?	?	7.94µM
O=C(NNc1cccc(Cl)n1)C(F)(F)F	·	–	–	2.3µM	12µM	–
CCN(CC)c1ccc(/C=N/NC(=S)NCc2ccc(OC)cc2)cc1	?	–	–	?	?	?
CCOC(=O)[C@H]1[C@H]2COc3ccc(Br)cc3[C@@H]2N2C(=O)c3cc(OC)c(OC)cc3NC(=O)[C@@]12C	·	–	?	?	9.28µM	?
Cc1cccc2[nH]c3c(N4CCN(C(=O)c5ccco5)CC4)ncnc3c12	–	·	·	?	?	–
COc1ccccc1C(CNC(=O)C(C)(C)Oc1ccc(Cl)cc1)N1CCCC1 (configuration not stated)	·	–	–	?	13µM	?
CCCC[C@@H]1CN=C(N)N1CC(C)(C)C	·	–	–	·	·	–
CCCCCC(=O)Nc1ccc(Cc2ccncc2)cc1	–	·	–	12µM	–	–
Cc1cc2ncn(/N=C/c3ccc([N+](=O)[O-])s3)c2cc1C	–	?	?	3.7µM	2.6µM	11µM
CCN(CC)CC(=O)c1c[nH]c2ccccc12	–	·	–	2.9µM	–	–
Cc1ccnc(NCc2cc(Cl)cc(Cl)c2O)c1	·	–	–	·	·	·
O=C1CCC/C(=N/Nc2ccc(Cl)cc2)C1	·	·	·	11.7µM	?	?
CC1CN(S(=O)(=O)c2cccc(C(=O)Nc3ccc(N4CCCCC4)cc3)c2)CC(C)O1 (configuration not stated)	·	–	–	·	·	·
COc1cc2c(cc1OC)C(c1ccc(-c3ccccc3Cl)o1)=NCC2	–	·	·	·	?	5.6µM
Cc1ccc(C(=O)N/C(=C/c2ccco2)C(=O)NC2CCS(=O)(=O)C2)cc1 (configuration not stated)	·	–	–	–	–	–
SMILES	NS1 inh	VACV mCherry inh	VACV Venus inh	Pf growth 96h	Pf growth 48h	HCV inh
Cc1c(C(=O)NCc2ccc3c(c2)OCO3)sc(=O)n1Cc1ccc(S(C)(=O)=O)cc1	·	–	–	·	·	·
O=[N+]([O-])c1ccc(/C=N/n2cnc3ccccc32)s1	–	5µM	6.3µM	?	5.9µM	?
COc1ccc(N2C(N)=NC(N)=NC23CCCC3)cc1	–	·	?	–	0.928µM	–
COc1ccc(NC(=O)c2ccc3c(=O)n(-c4ccc(OC)cc4OC)c(=S)[nH]c3c2)c(OC)c1	·	–	–	?	?	–
CCCCNC(=O)CN1C(=O)NC2(CCOc3ccccc32)C1=O (configuration not stated)	–	–	–	–	–	–
CN(C(=O)CCc1nnc(CCCCc2ccccc2)o1)C1CCOCC1	–	–	–	–	–	–
O=C(Nc1cccnc1)c1cc(-c2ccc(Br)cc2)nc2ccccc12	–	–	–	–	?	3.2µM

Screening results as filed in PubChem.
